# Laboratory results reported in PubChem BioAssay AID720550 (National Center for Advancing Translational Sciences (NCATS), 2013).
# Inconclusive results are not listed. Calls of active or inactive are those of the source. Calls follow the shape of the dose curve; as a rule, active = well fitted curve in the direction sought with a large enough effect; inconclusive = small, poorly fitted or top-dose-only effect, or another doubt; inactive = no such curve, though single readings can be large or run the other way.
# Experiment: qHTS for Inhibitors of Bloom's syndrome helicase (BLM): Thiazole Orange DNA Binding Counterscreen for SAR.
# From the text: Human RecQ DNA helicases participate in maintenance of genome stability and DNA repair. While other types of helicases have been explored as targets for drug development, members of the RecQ family have remained less well characterized. Mutations of the Bloom helicase gene have been associated with the rare human genetic disease called Bloom syndrome. […] Moreover, identified inhibitors can be used in cells and animal models to examine the consequences of inhibition on the survival of cancer cells where it has been shown that BLM plays an important role.
# A fluorescence-based, biochemical assay in 1536 well format was developed to evaluate inhibition of BLM DNA unwinding activity. This assay was used to screen the MLPCN library. The resulting compounds were subjected to orthogonal and secondary biochemical assays to triage the initial hits, to classify compounds based on mode of action and to derive structure activity relationships (SARs) of candidate effectors. The Thiazole Orange (ThO) DNA binding (TO-binding) is used to eliminate inhibitors that operate via nonspecific DNA binding. […]
# Compounds were added to a 4 uL mixture of 50 nM DNA and 100 nM ThO via pintool transfer. The fluorescence signal (excitation 480 nm, emission 530 nm) was measured after 15 min incubation at room temperature using the ViewLux CCD imager.
row,SMILES,outcome
1,N#Cc1ccc(NC(=O)Nc2nnc(-c3ccncc3)s2)cc1C(F)(F)F,inactive
2,N#Cc1ccc(NC(=O)Nc2nnc(-c3ccncc3)s2)cc1Cl,inactive
